MBNL1-CUG inh: qHTS Assay for Inhibitors of MBNL1-poly(CUG) RNA binding; Muscleblind-like protein 1 (Homo sapiens), Q9NR56; TR-FRET MBNL1-His/biotin-(CUG)12 binding, 665/545 ratio; Potency, µM (highest dose often 57.5 µM), for inactives: at the top dose activity change, negative = inhibition, hits mostly inhibitors; 0.036% of 280,000 active; AID 2675, 2010; active means well fitted inhibition curve with a large enough effect in the signal ratio, with a control signal flat, not every such curve was filed as active; inconclusive means small, poorly fitted or top-dose-only effect, or effect the other way, or a change in a side signal; inactive means no such curve, though single readings can be large or run the other way; the % refers to the signal ratio; further: potency means the concentration at half of the fitted maximal effect; on the % scale 0 is the no-effect control and ±100 the full control effect
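TR-FRET between His-tagged MBNL1 and biotin-(CUG)12 RNA, detected with Tb anti-His antibody (0.055 ng/ul) and streptavidin-XL665 (5 nM), 60 min at room temperature. Compounds titrated 92 nM to 58 uM; 665/545 nm ratio normalized to buffer and complex controls.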
CBFb-RUNX1 inh: qHTS Assay for Compounds Blocking the Interaction Between CBF-beta and RUNX1 for the Treatment of Acute Myeloid Leukemia | 230,000 tested, under 10 active | Runt-related transcription factor 1 (Homo sapiens) + Core-binding factor subunit beta … | Potency, µM (highest dose often 59.8 µM), for the others: at the top dose activity, negative = inhibition, hits mostly inhibitors | AID 1477, 2009 | AlphaScreen CBFb-His/RUNX1-biotin binding, biochemical; further: % of control where 0% means no effect
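AlphaScreen proximity signal reports loss of binding between His-tagged CBF-beta and biotin-labelled RUNX1, each at 30 nM. Proteins are pre-associated for 20 minutes, compounds added for 15 minutes, then beads for 90 minutes, all at ambient temperature.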
Eya2 inh: qHTS Assay for Inhibitors of the Phosphatase Activity of Eya2. Potency, µM (doses to about 76.9 µM), for the others: top-dose activity, negative = inhibition, usual class: inhibitors. Protein phosphatase EYA2 (Homo sapiens), O00167. 0.006% of 330,000 active. AID 488837, 2010. recombinant Eya2, OMFP fluorescence dephosphorylation (OMFP is methylfluorescein phosphate); further: potency means the concentration at half of the fitted maximal effect; on the % scale 0 is the no-effect control and ±100 the full control effect
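Eya2 protein (added as 0.2 uM solution) was preincubated with compound for 10 min at ambient temperature in 50 mM HEPES pH 7.5, 50 mM NaCl, 5 uM MgCl2, 0.05% BSA, 1 mM DTT. OMFP (added at 50 uM) then reacted 10 min; fluorescence read at 485/525 nm.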
L3MBTL1 inh-1: qHTS Assay for the Inhibitors of L3MBTL1. Potency, µM (highest dose often 57.1 µM), for the others: at the top dose activity, negative = inhibition, most hits filed as inhibitors. AlphaScreen L3MBTL1–H3K9me1 peptide binding. Lethal(3)malignant brain tumor-like protein 1 (Homo sapiens), Q9Y468. AID 485360, 2010. 0.66% of 230,000 active; further: potency means the concentration at half of the fitted maximal effect; on the % scale 0 is the no-effect control and ±100 the full control effect; nearly all actives have a fitted effect of over 60% in size
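Displacement of a biotinylated histone H3(1-15) peptide monomethylated at Lys9 (75 nM) from L3MBTL1 (50 nM) was measured by AlphaScreen after a 30 min room-temperature compound incubation; cefsulodin titration served as intraplate control.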
CtBP-E1A blk: qHTS Assay for Inhibitors of the CtBP/E1A Interaction. AID 651724, 2012. 0.49% of 340,000 active. CtBP / adenovirus E1A interaction (AlphaScreen). activity change, % (no concentration beside the values). AlphaScreen GST-E1A/His-CtBP binding, 1536-well; active compounds read low; in the data active means activity change below about -65%; inconclusive means mostly about -30% to -63%; further: on the % scale 0 is the no-effect control and ±100 the full control effect
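Homogeneous bead-based format: GST-tagged E1A captured on glutathione donor beads, His-tagged CtBP on nickel acceptor beads; compounds precede bead addition by 2 h at 37 °C.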
Six1-Eya2 blk: qHTS Assay for Inhibitors of the Six1/Eya2 Interaction | AID 651725, 2012 | AlphaScreen GST-Six1/His-Eya2 binding, biochemical; active compounds read low | activity change, % (test concentration not listed) | Homeobox protein SIX1 (Homo sapiens) + Protein phosphatase EYA2 (Homo sapiens), … | 0.56% of 360,000 active; in the data active means activity change below about -65%; inconclusive means mostly about -30% to -63%; further: on the % scale 0 is the no-effect control and ±100 the full control effect
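Homogeneous AlphaScreen proximity assay pairing GST-Six1 with His-tagged Eya2 (added as 5X mix: 250 nM and 500 nM) in 50 mM Tris pH 8.0, 300 mM NaCl, 1 mM TCEP. Glutathione donor and nickel acceptor beads; 1 h, 37 °C, dark.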
L3MBTL1 inh-2: qHTS Assay for the Inhibitors of L3MBTL1: Hit Validation | AID 540279, 2011 | shares compounds with L3MBTL1 inh-1 | 91% of 500 active | L3MBTL1 methyl-lysine binding inhibition, biochemical qHTS | Potency, µM, actives largely listed as inhibitors; further: potency means the concentration at half of the fitted maximal effect; nearly all actives have a fitted effect of over 70% in size
AlphaScreen ctr2: qHTS Assay for the Inhibitors of L3MBTL1: Hit Validationin AlphaScreen Counterscreen; AlphaScreen counterscreen, signal inhibition; 500 tested, under 10 active; shares compounds with L3MBTL1 inh-1; Potency, µM (top dose mostly 57.1 µM), for the others: at the top dose activity change, negative = inhibition, actives largely listed as inhibitors; further: potency means the concentration at half of the fitted maximal effect; 0% is about no effect
* hit, by the source's call; ? = inconclusive; · = no result given; [ ] = remark or other dose. Compounds with a hit are over-represented: about 0.89% of the library has one in this group of screens. Unless noted, the call rests on the fitted dose curve; in most records, active means well fitted curve in the direction sought with a large enough effect; inconclusive means small, poorly fitted or top-dose-only effect, or another doubt; inactive means no such curve, though single readings can be large; an effect the other way counts as inactive or inconclusive.

SMILES	MBNL1-CUG inh	CBFb-RUNX1 inh	Eya2 inh	L3MBTL1 inh-1	CtBP-E1A blk	Six1-Eya2 blk	L3MBTL1 inh-2	AlphaScreen ctr2
Cc1nc(SCC(=O)Nc2cccc(Cl)c2)n[nH]1	3.4%	0.9%	14.5%	·	-0.3	-3.1	·	·
Cc1cc(/C=C(/C#N)c2nc3ccccc3[nH]2)c(C)n1-c1cc(C(=O)O)cc(C(=O)O)c1	?	-28.9%	2.8%	3.55µM*	-65.6*	-69.2*	1.5*	-15.1%
Cc1ccc(/C=C2\SC(=S)N(CC3CCCO3)C2=O)o1 (stereo not drawn)	12.8%	?	4.4%	?	-17.5	-27.6	·	·
CCOC(=O)c1cc(-c2ccc(N3CCOCC3)cc2)nn1-c1ccccc1C(=O)O	-8.9%	24.6%	4.3%	14.1µM*	-21.7	?	6.7*	5.4%
Cc1ccc(CN2C(=O)N/C(=C\c3cccn3-c3cccc(C(=O)O)c3)C2=O)cc1	?	10.3%	3.4%	2.51µM*	-3.8	?	2.67*	-20.3%
CC(=O)c1ccccc1Oc1cc(NN2CCCCC2)c([N+](=O)[O-])cc1[N+](=O)[O-]	?	·	-9.8%	20µM*	?	?	26.7*	?
Cc1ccc(NC(=O)CN2C(=O)N/C(=C\c3cccn3-c3cccc(C(=O)O)c3)C2=O)cc1	?	·	16.3%	10µM*	13.1	?	2.12*	6.3%
Cc1ccc(NC(=O)CN2C(=O)N/C(=C/c3cc(C)n(-c4cccc(C(=O)O)c4)c3C)C2=O)cc1	13.4%	·	-3.4%	25.1µM*	-19.1	?	16.8*	-13.4%
C/C(=N\NC(=O)c1cc2ccccc2cc1O)c1ccccn1	17.1%	·	-3.8%	·	-20.6	-23.3	·	·
O=C(NCc1ccco1)c1cc2ccc(O)cc2oc1=O	?	-13.9%	6.4%	20µM*	-3.1	-10.2	9.47*	2.5%
COc1ccc([C@H]2CC(=O)C[C@@H](CCn3nnc4ccccc43)O2)cc1	·	·	·	·	8.8	-2.5	·	·
O=C(O)c1cccc(-n2cccc2/C=N/O)c1	2.0%	?	19.5%	10µM*	3.9	-29.9	2.38*	11.5%
CC1C(=O)N2CCCc3cc(NC(=O)c4ccccc4C(F)(F)F)cc1c32 (stereo not drawn)	·	·	-6.1%	-1.6%	10.7	1.7	·	·
CCN(CC)CCN1CCN(c2cnc(C)cn2)CC1	·	·	·	·	7.5	0.6	·	·
CC(=O)OC[C@]12CC[C@H]3[C@@](C)(CC[C@H]4C(C)(C)CCC[C@]34C)[C@@H]1C[C@H](C1=CC(=O)O[C@@H]1OC(C)=O)O2	·	·	-8.1%	-15.0%	·	·	·	·
CN(Cc1ccccc1)C(=O)c1ccc2nc([C@@H]3O[C@H](CO)[C@H](O)[C@H](O)[C@H]3O)[nH]c2c1	·	·	·	·	28.3	29.3	·	·
CC(C)(CS(=O)(=O)[O-])NC(=O)CC[N+](C)(C)CCO	-25.4%	-29.9%	16.0%	3.55µM*	16.1	27.1	1.19*	-1.2%
COc1ccc(C(=O)NCC(=O)N2CCC(Cc3ccccc3)CC2)cc1OC	·	·	14.9%	0.4%	-2.1	3.8	·	·
